# FLuc modulator = counter-screen for miR-21 project: firefly luciferase inhibitors or activators; purified FLuc, Km substrates, luminescence inhibition; Potency, µM (highest dose often 57.5 µM), actives largely listed as inhibitors; 6.9% of 360,000 active; also: nearly all actives have a fitted effect of over 55% in size
# Target sequence (P08659 whole entry, looked up): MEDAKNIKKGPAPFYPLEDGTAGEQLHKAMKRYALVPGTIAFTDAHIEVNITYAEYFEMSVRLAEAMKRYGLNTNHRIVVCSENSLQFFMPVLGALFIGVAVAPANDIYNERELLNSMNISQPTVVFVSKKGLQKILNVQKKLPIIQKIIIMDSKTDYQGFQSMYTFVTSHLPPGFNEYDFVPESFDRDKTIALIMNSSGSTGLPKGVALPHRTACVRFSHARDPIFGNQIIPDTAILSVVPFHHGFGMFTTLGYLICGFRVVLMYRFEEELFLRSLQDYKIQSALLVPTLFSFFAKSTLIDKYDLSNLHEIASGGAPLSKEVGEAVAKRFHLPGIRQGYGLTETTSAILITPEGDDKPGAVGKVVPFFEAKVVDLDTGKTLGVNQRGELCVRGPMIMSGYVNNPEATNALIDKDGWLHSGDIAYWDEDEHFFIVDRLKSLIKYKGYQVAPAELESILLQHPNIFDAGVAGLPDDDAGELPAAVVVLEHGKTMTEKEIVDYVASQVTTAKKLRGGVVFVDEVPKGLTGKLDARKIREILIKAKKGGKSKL
#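 Purified P. pyralis luciferase, 10 nM final, with Km-level 10 uM D-luciferin and 10 uM ATP in 50 mM Tris acetate pH 7.5, 10 mM Mg acetate, 0.01% Tween-20, 0.05% BSA; 6-point qHTS titration about 60 µM downward; luminescence read.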
# KinaseGlo FLuc = blocks Kinase-Glo luciferase, a counter-screen artifact. Kinase-Glo luciferase, ATP luminescence, 8 min. Potency, µM (doses to about 38.3 µM), hits mostly inhibitors. 0.28% of 200,000 active. AID 1379; also: nearly all actives have a fitted effect of over 60% in size
#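 Substrate mix (final 50 mM imidazole pH 7.2, 50 mM KCl, 7 mM MgCl2, 10 uM ATP, 0.01% Tween 20, 0.05% BSA) plus pin-tool compound, then Kinase-Glo detection mix; 8 min ambient, luminescence read.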
# ELG1 genotoxic = induces genotoxicity in HEK293T cells with luciferase-tagged ELG1; HEK293T ELG1-luciferase reporter, luminescence, 16 h; Potency, µM (series often up to 46 µM), usual class: activators; 1.3% of 330,000 active; AID 504466; also: nearly all actives have a fitted effect of over 60% in size
#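 Screening used a luciferase reporter fused to human ELG1 in HEK293T cells. Luminescence was read on a CCD plate imager after 16 hr exposure and 30 min ONE-Glo incubation.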
# SMN2 splice enh = SMN2 splice variant enhancement; Potency, µM (series often up to 46.1 µM), hits mostly activators; HEK293 SMN2-luciferase splicing reporter, luminescence, 30-36 h; 2.8% of 210,000 active; also: nearly all actives have a fitted effect of over 55% in size
#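 HEK293 cells carry an SMN2 […]–luciferase reporter in which exon 7 inclusion puts luciferase in frame. Cells were plated 10-12 h before compound addition, then incubated 30-36 h at 37C. ONE-Glo luminescence was read; sodium butyrate at 4.5 mM final served as control.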
# NPC1 promoter act = activators of NPC1 promoter; Potency, µM (titrated, usually from 9.22 µM), hits mostly activators; Huh7 NPC1 promoter luciferase reporter, 24 h; 2.4% of 320,000 active; AID 485313; also: nearly all actives have a fitted effect of over 60% in size
#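 Huh7 cells stably carrying NPC1 promoter–luciferase, plated in Opti-MEM with 10% FBS for 2 h, were exposed to compound in DMSO for 24 h at 37 °C; luciferase reagent was added for 10 min and luminescence read.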
# Rab9 prom act = Rab9 promoter activation. Potency, µM (highest dose often 9.22 µM), most hits filed as activators. Huh7 Rab9 promoter-luciferase reporter, luminescence, 24 h. AID 485297. 2.8% of 320,000 active; also: nearly all actives have a fitted effect of over 60% in size
#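 Quantitative HTS format; Huh7 Rab9-luciferase reporter cells (1500/well) receive compound 2 h post-plating, incubate 24 h at 37 °C, then get luciferase reagent for 10 min before luminescence reading.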
# A number is an active result; . = inactive; ? = inconclusive; / = not tested or not shown; [ ] = another dose, or the depositor's remark. Rows were chosen to be rich in hits. Some 7.5% of all compounds tested hit in one or more screens of this group. Calls follow the shape of the dose curve; as a rule, active = well fitted curve in the direction sought with a large enough effect; inconclusive = small, poorly fitted or top-dose-only effect, or another doubt; inactive = no such curve, though single readings can be large; an effect the other way counts as inactive or inconclusive.
SMILES,FLuc modulator,KinaseGlo FLuc,ELG1 genotoxic,SMN2 splice enh,NPC1 promoter act,Rab9 prom act
O=C1ON=C(c2ccccc2)/C1=C/c1ccc(O)cc1,?,/,?,/,.,.
Cc1ccc(C2=NN(S(C)(=O)=O)C(c3cccs3)C2)cc1 (stereo not given),19µM,.,?,11µM,1.8µM,3.5µM
CC1CCN(c2ncnc3c2cnn3-c2ccccc2)CC1,2.1µM,.,1.5µM,13µM,0.89µM,0.63µM
Cc1sc2nc3ccc(NCc4ccco4)nn3c(=O)c2c1C,.,.,.,.,.,.
CCn1c(C)nc2cc(C(=O)N3N=C(CCOC)CC3(O)C(F)(F)F)ccc21 (stereo not given),.,/,.,/,.,.
CCOc1cccc(CC(=O)N2CCc3c([nH]c4ccccc34)C2c2ccc(C)cc2)c1OCC (stereo not given),.,/,/,/,/,/
Cc1[nH]c(=O)[nH]c(=O)c1S(=O)(=O)N(CC(C)C)CC(C)C,.,.,.,.,.,.
COc1cc(OC)c(NC(=O)CSc2cc(=O)n(C)c3ccc(Cl)cc23)cc1Cl,.,/,/,.,/,/
COC(=O)C(Cc1c[nH]c2ccccc12)NC(=O)c1cc(-c2ccc(OC)c(OC)c2)oc1C (stereo not given),.,.,.,.,.,.
Cc1ccc(/C=C/C(=O)c2ccc(C)cc2)cc1,1.3µM,.,?,.,.,.
c1ccc([C@H]2CN3C(=N2)Sc2ccccc23)cc1,0.48µM,/,?,/,?,.
Cc1ccc(-c2nn3c(C)nnc3c3ccccc23)cc1S(=O)(=O)NCc1ccccc1,.,.,.,.,.,.
Cc1occc1C(=O)N=Nc1c(O)n(C)c2ccccc12,1.7µM,.,?,2.8µM,?,?
Cc1ccc2c(c1)C(=O)C(=O)N2CCCOc1ccccc1C,.,.,.,/,.,.
O=C(Nc1ccc(OC(F)(F)F)cc1)c1cc2ccccn2n1,2.7µM,/,/,/,/,/
COc1ccc(Cl)cc1N=C1NC(=O)CC(C(=O)Nc2ccccc2C(F)(F)F)S1 (stereo not given),?,/,/,.,/,/
CCCCNC(=S)NNC(=O)c1cc(-c2ccncc2)nc2ccccc12,9.53µM,/,.,/,.,.
COc1ccc2c(c1OC)C(=O)N1c3ccccc3COC21 (stereo not given),3.4µM,.,?,14µM,3.5µM,1.8µM
Cc1ccc(-c2nc3cc(Cl)ccc3o2)cc1NC(=O)c1cc([N+](=O)[O-])ccc1N1CCOCC1,?,/,/,.,/,/
COc1ccccc1CNC(=O)COC(=O)c1cccc(-n2cnnn2)c1,.,/,.,/,.,.
CCOC(=O)c1ccc(NC(=O)Nc2ccn(C)n2)cc1,?,.,.,.,?,?
CSc1cccc(NC(=O)c2ccccn2)c1,10.7µM,.,?,?,?,3.98µM
COc1ccc(C(=O)NC2c3ccccc3-c3ccccc32)cc1,.,.,.,.,.,.
COc1cccc(C(=O)c2cn(CC(=O)Nc3cccc(Cl)c3C)c3nc(C)ccc3c2=O)c1,.,/,/,/,/,/
Cn1cccc1C(=O)N1CCC2(CC1)CCN(c1ccccc1)CC2,/,.,/,.,/,/
SMILES,FLuc modulator,KinaseGlo FLuc,ELG1 genotoxic,SMN2 splice enh,NPC1 promoter act,Rab9 prom act
CCOC(=O)C1CCCN(C(=O)c2cc(-c3ccc(C)cc3)on2)C1 (stereo not given),12µM,.,?,?,?,0.89µM
C=Cc1ccc(Cn2c(C)c(CNCCc3ccc(OCC)cc3)c(C(=O)O)c2C)cc1,.,/,/,.,/,/
CN(C1CCCCC1)S(=O)(=O)c1ccc(S(=O)(=O)N(CC(=O)Nc2ccccc2)C2CC2)cc1,.,/,.,/,.,.
O=C(c1cc(-c2ccccc2)on1)N1CCCCCC1,9.5µM,/,2.3µM,/,1.4µM,3.5µM
CCN1C(=O)c2ccccc2Sc2ccc(NC(=O)Nc3cccc([N+](=O)[O-])c3C)cc21,.,/,/,/,/,/
O=C(NCCc1ccccc1F)c1ccc2c(c1)OCCO2,0.048µM,/,?,/,0.025µM,0.0006µM
Nc1nc(CSc2ncn(-c3ccccc3)n2)cs1,11µM,.,?,16µM,2µM,1.3µM
CN(C)c1ccc(NC(=O)c2ccc(Cn3cc([N+](=O)[O-])cn3)cc2)cc1,12µM,.,.,.,.,.
CCOc1ccc(OCc2ccc(C(=O)N3CCOCC3)cc2)cc1,?,.,.,.,.,.
CCOC(=O)c1c(S(=O)(=O)N2CCC(C(=O)NCc3ccccc3Cl)CC2)c(C)n(C)c1C,.,/,/,/,/,/
Cc1ccc2c(c1)C(=O)C(=O)N2CCOc1ccccc1,13µM,.,?,.,.,.
COc1ccccc1N1CCN(S(=O)(=O)CCNC(=O)COc2ccc(C(C)C)cc2)CC1,24µM,/,/,/,/,/
Fc1ccccc1Nc1nc2ccccc2n2nnnc12,?,.,13µM,?,.,?
Cc1ccc(Nc2nnc(SCC(=O)Nc3ccc(S(=O)(=O)N4CCOCC4)cc3)s2)cc1,3µM,.,?,.,.,.
CC(=O)Nc1ccc(C(=O)CN2C(=O)CSC2=O)cc1,.,/,.,/,.,.
CCn1c2ccc(Cl)cc2c2nc3ccccc3nc21,?,.,.,.,.,.
CCOC(=O)COc1ccc(CC)cc1C(=O)c1ccn2nc(-c3ccc(C)cc3)cc2n1,.,/,/,.,/,/
Fc1ccc(-c2cc3ncc4c(n3n2)-c2cc(Cl)ccc2OC4)cc1,.,/,/,.,/,/
O=C(N[C@H]1CCCc2ccccc21)O[C@@H]1C(=O)c2cc(Br)ccc2O[C@H]1c1ccc2c(c1)OCO2,/,.,/,.,/,/
CCOC(=O)c1ccc(NC(=O)c2cc3ccccc3o2)cc1,9.5µM,.,.,.,?,?
CCc1ccc(CNC(=O)c2cnc3sc(N4CCCC4)nn3c2=O)cc1,.,/,/,/,/,/
CN(C)C(=O)c1ccc(COc2ccccc2Br)o1,19µM,.,20.6µM,8.91µM,?,?
COc1ccc(OC)c(/C=N/NC(=O)c2cnccn2)c1,.,/,.,/,.,.
O=C(c1ccc2oc(CCc3ccccc3)nc2c1)N1CC[C@H](O)C1,?,/,?,/,3.5µM,1.4µM
O=C(NCCc1cccnc1)c1cc(COc2ccc(F)cc2Cl)on1,19µM,/,.,/,.,.
SMILES,FLuc modulator,KinaseGlo FLuc,ELG1 genotoxic,SMN2 splice enh,NPC1 promoter act,Rab9 prom act
CCOc1ccc(C(=O)NCC(c2ccc3c(c2)OCO3)N2CCN(c3ccccc3F)CC2)cc1 (stereo not given),.,/,/,/,/,/
Cc1cccc(NC(=O)Nc2ccc(S(=O)(=O)Nc3onc(C)c3C)cc2)c1,17µM,/,.,/,.,?
CCOC(=O)C(C)n1nc(/C=C/c2ccc(OC)cc2)ccc1=O (stereo not given),.,.,.,.,.,.
CC(=O)Nc1ccc(-c2csc(Nc3ncccn3)n2)cc1,?,.,9.2µM,5µM,0.56µM,0.56µM
Cc1cccc(Nc2nnc(SCC3CCCCO3)s2)c1C (stereo not given),9.53µM,.,.,?,?,.
Cc1cc(OC(=O)c2ccccc2Br)cc(=O)n1C,21.3µM,.,.,.,.,.
CN(C)c1ccc(N/C=C/C(=O)C(C)(C)C)cc1,5.4µM,.,?,.,.,.
O=C(Oc1ccc(-c2ccccc2)cc1)N1CCOCC1,21µM,.,?,?,2.8µM,2µM
O=C(/C=C/c1ccccc1F)c1cccc([N+](=O)[O-])c1,12µM,.,?,.,.,.
Cn1cc(S(=O)(=O)c2ccc(Cl)cc2)c(=O)c2cc(F)c(N3CCCC3)cc21,.,/,/,/,/,/
O=[N+]([O-])c1ccccc1S(=O)(=O)Nc1cccc(-c2ccc(N3CCCC3)nn2)c1,17µM,/,?,/,.,.

# Source: PubChem (National Center for Advancing Translational Sciences (NCATS))
